What all share (parameters): scale not given: direction of the effect not stated beside the values
Assay [1] addresses Protein translocase subunit SecA (Escherichia coli (strain K12)) (UniProt P10408). In words: Assay to Identify E. coli SecA ATPase Inhibitors. Conditions: 30 µM. The format is functional.
Assay [2] addresses T1, Ubiquitin-activating enzyme e1, putative (Leishmania donovani (strain BPK282A1)) (UniProt E9BSI1).
T1 sequence (whole entry): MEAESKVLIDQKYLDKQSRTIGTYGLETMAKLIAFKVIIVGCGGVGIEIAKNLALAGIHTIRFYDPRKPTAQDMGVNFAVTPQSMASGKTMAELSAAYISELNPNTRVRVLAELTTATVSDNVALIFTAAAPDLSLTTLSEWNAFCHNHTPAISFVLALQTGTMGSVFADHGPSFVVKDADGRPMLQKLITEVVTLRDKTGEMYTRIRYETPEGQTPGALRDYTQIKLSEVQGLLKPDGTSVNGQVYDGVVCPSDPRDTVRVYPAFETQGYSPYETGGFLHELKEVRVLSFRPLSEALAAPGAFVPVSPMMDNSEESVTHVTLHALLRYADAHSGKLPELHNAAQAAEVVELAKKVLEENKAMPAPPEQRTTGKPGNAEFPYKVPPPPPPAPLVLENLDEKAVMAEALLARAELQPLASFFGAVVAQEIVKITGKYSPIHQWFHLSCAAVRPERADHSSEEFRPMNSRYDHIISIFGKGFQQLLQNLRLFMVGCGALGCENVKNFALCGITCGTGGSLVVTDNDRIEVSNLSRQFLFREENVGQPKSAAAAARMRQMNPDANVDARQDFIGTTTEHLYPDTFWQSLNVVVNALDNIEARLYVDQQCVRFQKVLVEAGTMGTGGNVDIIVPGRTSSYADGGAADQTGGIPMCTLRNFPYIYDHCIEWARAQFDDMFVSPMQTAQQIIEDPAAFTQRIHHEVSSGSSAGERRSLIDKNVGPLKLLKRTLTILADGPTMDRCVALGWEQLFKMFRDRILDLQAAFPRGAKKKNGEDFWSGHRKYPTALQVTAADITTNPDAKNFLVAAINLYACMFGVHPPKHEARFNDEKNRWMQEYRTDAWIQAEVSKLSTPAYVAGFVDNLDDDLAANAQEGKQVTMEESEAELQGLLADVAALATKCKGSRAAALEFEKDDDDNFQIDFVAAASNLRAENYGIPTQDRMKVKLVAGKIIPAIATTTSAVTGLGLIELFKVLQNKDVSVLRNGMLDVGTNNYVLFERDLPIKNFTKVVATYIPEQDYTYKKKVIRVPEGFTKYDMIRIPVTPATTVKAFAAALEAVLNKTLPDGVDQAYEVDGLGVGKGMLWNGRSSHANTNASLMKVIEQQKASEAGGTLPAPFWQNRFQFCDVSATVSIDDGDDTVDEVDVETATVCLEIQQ
In words: Leishmania donovani Ubiquitin Activating Enzyme (LdE1). Conditions: 30 µM. The format is functional.

Assay [3] deals with Sialic acid-binding Ig-like lectin 9 (Homo sapiens) (UniProt Q9Y336). In words: Hs-Siglec9 ALPHAscreen SOP 20170721. Particulars: 10 µM.
Sialic acid-binding Ig-like lectin 9 (Homo sapiens), sequence (Q9Y336 whole entry): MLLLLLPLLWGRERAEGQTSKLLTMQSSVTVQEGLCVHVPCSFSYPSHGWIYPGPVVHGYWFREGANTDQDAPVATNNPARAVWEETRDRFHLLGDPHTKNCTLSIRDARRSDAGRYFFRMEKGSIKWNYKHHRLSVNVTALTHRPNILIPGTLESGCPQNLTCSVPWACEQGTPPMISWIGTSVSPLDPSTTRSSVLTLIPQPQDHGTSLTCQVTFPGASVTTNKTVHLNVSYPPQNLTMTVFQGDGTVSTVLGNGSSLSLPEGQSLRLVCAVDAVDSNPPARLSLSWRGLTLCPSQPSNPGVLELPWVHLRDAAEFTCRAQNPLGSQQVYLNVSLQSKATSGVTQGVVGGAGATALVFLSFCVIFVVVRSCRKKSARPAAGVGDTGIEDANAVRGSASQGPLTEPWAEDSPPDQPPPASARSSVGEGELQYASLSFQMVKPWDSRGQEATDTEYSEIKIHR
The subject of a further assay is Trypanosoma cruzi. Put plainly: Trypanosoma cruzi phosphomannomutase and mannose-1-phosphate guanylyltransferase assay. Conditions: 10 µM. The format is functional.
In assay [4] the target is T2, Arginase-2, mitochondrial (Homo sapiens) (UniProt P78540).
T2 sequence (whole entry): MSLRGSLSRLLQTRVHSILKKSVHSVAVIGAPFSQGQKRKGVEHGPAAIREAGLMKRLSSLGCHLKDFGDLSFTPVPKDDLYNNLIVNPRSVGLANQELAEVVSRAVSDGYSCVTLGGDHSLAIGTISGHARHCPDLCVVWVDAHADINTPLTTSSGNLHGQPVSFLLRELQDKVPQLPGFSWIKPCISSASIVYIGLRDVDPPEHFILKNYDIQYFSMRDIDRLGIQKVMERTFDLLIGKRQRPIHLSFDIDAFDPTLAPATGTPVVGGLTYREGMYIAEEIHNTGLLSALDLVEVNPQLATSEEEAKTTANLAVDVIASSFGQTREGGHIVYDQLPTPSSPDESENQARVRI
In words: in vitro enzyme assay to detect the production of urea directly proportional to the activity of Arginase II. Further: in the data most compounds retested in dose-response had high values. The format is functional. Conditions: 33.3 µM.

Assay [5] has as its target T3, Proteasome subunit beta (Trypanosoma cruzi) (UniProt O96673).
T3 sequence (whole entry): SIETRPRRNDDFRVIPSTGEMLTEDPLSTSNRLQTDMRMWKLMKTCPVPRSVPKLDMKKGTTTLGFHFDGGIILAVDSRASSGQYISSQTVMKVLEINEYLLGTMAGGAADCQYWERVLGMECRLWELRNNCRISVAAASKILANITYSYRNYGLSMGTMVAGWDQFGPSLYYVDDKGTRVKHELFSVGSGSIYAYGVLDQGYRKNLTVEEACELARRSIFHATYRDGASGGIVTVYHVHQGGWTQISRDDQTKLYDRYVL
In words: Trypanosoma cruzi proteasome chymotrypsin-like activity (TcProtChymo) assay. Further: in the data most compounds retested in dose-response had high values. The format is functional. Conditions: 9.37 µM.

The species named for a further assay is Homo sapiens. Put plainly: To identify inhibition of the IFN signalling (Jak-Stat) pathway via expression of an eGFP reporter gene under the control of an IFN-stimulated response element (ISRE) containing MxA promoter. The format is functional. Particulars: 30 µM.
Assay [6] addresses T4, Tyrosyl-tRNA synthetase, putative (Trypanosoma cruzi (strain CL Brener)) (UniProt Q4DSP6).
T4 sequence (whole entry): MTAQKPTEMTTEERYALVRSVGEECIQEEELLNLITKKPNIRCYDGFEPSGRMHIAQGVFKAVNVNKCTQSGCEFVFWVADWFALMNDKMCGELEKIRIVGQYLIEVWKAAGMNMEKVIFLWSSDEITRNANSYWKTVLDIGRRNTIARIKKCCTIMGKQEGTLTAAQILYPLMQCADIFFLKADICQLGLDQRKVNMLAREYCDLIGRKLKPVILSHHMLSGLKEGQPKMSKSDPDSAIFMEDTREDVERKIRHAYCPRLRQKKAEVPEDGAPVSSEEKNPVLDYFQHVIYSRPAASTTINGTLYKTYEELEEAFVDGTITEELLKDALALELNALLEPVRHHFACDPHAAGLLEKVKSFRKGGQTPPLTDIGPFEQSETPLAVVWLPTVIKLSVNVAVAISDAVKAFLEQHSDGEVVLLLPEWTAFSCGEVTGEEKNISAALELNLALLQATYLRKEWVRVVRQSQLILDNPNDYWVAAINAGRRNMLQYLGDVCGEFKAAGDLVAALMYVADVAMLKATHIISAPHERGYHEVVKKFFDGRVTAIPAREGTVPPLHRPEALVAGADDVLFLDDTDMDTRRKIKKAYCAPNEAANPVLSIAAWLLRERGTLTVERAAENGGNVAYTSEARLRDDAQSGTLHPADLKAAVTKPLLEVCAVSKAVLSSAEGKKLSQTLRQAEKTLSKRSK
In words: Trypanosoma cruzi tyrosyl tRNA synthetase (TcYRS) _High Tyrosine SOP. Further: in the data most compounds retested in dose-response had high values. The format is functional. Conditions: 30 µM.

Assay [7] deals with T4, Tyrosyl-tRNA synthetase, putative (Trypanosoma cruzi (strain CL Brener)). In words: Trypanosoma cruzi tyrosyl tRNA synthetase (TcYRS) SOP. The format is functional. Particulars: 30 µM.
Assay [8] addresses Chromo domain-containing protein 1 (Saccharomyces cerevisiae (strain ATCC 204508 / S288c) (Baker's yeast)) (UniProt P32657). Put plainly: ScCHD-1 Enzyme Inhibition Assay. Further: in the data most compounds retested in dose-response had high values. The format is functional. Conditions: 30 µM.

For part of these data: Potency and affinity values are given separately.

Protein translocase subunit SecA (Escherichia coli (strain K12)), sequence (P10408 whole entry): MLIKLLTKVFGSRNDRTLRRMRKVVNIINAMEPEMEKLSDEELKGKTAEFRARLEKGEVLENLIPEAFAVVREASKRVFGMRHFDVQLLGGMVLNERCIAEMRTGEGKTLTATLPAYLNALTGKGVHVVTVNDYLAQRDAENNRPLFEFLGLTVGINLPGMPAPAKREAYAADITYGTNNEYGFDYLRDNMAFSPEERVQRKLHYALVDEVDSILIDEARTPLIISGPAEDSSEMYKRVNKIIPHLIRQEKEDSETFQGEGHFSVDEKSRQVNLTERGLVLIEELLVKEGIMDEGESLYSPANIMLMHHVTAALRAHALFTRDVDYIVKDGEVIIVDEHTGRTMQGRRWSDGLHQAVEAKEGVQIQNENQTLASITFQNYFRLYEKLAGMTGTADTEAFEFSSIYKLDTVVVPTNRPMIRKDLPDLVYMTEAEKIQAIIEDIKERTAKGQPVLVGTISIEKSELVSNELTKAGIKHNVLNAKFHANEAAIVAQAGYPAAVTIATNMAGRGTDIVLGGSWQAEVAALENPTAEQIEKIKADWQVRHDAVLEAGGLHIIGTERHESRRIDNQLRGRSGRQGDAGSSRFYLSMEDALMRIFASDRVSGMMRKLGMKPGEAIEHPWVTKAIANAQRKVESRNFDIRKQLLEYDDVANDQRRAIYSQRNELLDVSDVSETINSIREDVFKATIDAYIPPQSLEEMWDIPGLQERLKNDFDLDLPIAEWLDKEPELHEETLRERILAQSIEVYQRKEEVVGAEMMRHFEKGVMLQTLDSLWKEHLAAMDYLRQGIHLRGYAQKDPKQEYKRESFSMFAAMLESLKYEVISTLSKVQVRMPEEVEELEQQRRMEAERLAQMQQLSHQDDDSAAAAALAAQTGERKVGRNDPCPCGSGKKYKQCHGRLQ
Chromo domain-containing protein 1 (Saccharomyces cerevisiae (strain ATCC 204508 / S288c) (Baker's yeast)), sequence (P32657 whole entry, the tested form may be a part): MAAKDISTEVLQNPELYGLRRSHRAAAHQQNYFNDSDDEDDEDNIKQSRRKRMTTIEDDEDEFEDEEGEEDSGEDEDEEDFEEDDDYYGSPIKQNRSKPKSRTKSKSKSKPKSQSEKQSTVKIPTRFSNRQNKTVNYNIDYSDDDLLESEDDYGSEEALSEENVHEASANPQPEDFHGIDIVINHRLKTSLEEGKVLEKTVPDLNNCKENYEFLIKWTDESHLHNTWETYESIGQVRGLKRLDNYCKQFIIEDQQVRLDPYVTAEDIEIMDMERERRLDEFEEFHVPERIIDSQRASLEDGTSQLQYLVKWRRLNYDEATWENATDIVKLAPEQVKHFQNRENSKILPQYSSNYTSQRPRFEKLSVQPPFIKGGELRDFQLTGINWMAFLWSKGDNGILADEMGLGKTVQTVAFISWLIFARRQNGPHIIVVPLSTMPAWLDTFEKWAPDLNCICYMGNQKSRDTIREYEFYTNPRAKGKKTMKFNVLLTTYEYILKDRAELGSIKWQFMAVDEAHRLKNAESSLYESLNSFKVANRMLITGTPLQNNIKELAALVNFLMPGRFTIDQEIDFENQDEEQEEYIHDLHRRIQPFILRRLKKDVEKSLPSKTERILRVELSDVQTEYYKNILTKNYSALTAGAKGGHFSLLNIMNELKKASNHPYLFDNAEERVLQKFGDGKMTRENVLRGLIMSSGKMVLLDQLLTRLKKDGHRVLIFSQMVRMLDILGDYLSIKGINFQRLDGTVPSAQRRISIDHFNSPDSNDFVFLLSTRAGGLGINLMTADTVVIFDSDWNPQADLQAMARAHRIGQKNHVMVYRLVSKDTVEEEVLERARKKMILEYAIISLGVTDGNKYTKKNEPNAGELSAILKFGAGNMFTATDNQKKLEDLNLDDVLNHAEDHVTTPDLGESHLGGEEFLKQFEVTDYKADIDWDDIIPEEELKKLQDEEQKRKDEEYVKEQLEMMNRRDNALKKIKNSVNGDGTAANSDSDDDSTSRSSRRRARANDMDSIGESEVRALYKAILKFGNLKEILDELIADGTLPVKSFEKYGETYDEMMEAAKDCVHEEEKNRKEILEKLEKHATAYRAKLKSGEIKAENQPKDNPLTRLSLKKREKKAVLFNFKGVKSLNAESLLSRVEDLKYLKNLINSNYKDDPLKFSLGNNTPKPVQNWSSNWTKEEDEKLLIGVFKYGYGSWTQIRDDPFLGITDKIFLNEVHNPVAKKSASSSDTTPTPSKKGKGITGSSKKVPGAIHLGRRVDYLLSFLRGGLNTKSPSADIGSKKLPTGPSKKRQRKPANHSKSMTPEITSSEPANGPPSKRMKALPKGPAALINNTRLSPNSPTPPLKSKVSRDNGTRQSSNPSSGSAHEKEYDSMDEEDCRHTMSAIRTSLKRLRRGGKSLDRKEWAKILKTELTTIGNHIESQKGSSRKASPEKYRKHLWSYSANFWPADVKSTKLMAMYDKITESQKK

Consider `NC[C@H]1CC[C@H](C(NC(=O)c2ccccc2)c2ccccn2)CC1` (stereo not given in full), for which the Percent Effect was -0.915% in [1]; 12% in [2]; -7.17% in assay [3]; 4.54% with Trypanosoma cruzi; -2.21% in assay [4]; 13.3% in [5]. Further, the Percent Effect is -1.97% in the assay filed under Homo sapiens, 10.6% in assay [6], 25% in assay [7] and -27.6% in assay [8].
For `CCc1nccn1C1CCCN(C(=O)Cc2ccc(OC)c(F)c2)C1` (stereo not given), the Percent Effect in assay [1] was -7.36%; in [2], 16%; in assay [3] it was 14.5%; in the assay on Trypanosoma cruzi, -1.21%; in assay [4], 1.77%; in assay [5], 7.38%. Further, the Percent Effect in the assay filed under Homo sapiens is 13%; in assay [6], 6.84%; in assay [7] it was 10.3%; in [8] it was -9.19%.
With `CN(C)CC1CN(Cc2coc(-c3cccs3)n2)CCO1` (stereo not given), the Percent Effect was -1.09% in [1]; 13.3% in assay [2]; -3.06% in [3]; -2.41% in the assay with Trypanosoma cruzi; 2.22% in assay [4]; 11.8% in assay [5]. For the same molecule, the Percent Effect in the assay filed under Homo sapiens was 15.3%; in [6], -0.526%; in [7], 5.13%; in [8], -10.9%.
On to `CN(Cc1ccccc1)CC(O)Cn1cnc2c(cnn2C)c1=O` (stereo not given), for which the Percent Effect in assay [1] is -1.52%; in assay [2] it was 17.9%; in assay [3], -4.11%; in the assay with Trypanosoma cruzi, 4.79%; in assay [4], 2.46%; in assay [5], 10.5%. The Percent Effect in the assay listed under Homo sapiens is -1.98%; in [6] it was 7.18%; in assay [7] it was 22.9%; in assay [8] it was -3.86%.
For `O=C(c1ccc(OCC2CC2)nc1)N1CCCC(n2cncn2)C1` (stereo not given), the Percent Effect in [1] is -1.42%; in assay [2] it was 10.3%; in [3], -4.65%; in the assay with Trypanosoma cruzi, -3.1%; in [4] it was 7.79%; in [5], 9.13%. Besides, the Percent Effect in the assay filed under Homo sapiens was 19.1%; in assay [6], 5.26%; in [7], 13.2%; in [8], -4.21%.
For `COc1ccc(OC)c(Sc2ncccc2C(=O)N(C)CCC#N)c1`, the Percent Effect is -2.48% in assay [1]; 16.9% in assay [2]; -3.09% in [3]; 0.75% in the assay with Trypanosoma cruzi; 0% in assay [4]; 15.5% in assay [5]. For the same molecule, the Percent Effect in the assay filed under Homo sapiens was 32.7%; in assay [6] it was 4.83%; in assay [7], 10%; in assay [8], -12.2%.
`COCC1CN(Cc2ccc(OC)cc2)Cc2nn(C)cc21` (stereo not given): the Percent Effect in assay [1] was 0.916%; in [2], 22.1%; in assay [3], -1.55%; in the assay on Trypanosoma cruzi, -9.45%; in assay [4] it was 12.2%; in assay [5] it was 18.4%. Moreover, the Percent Effect is 20.9% in the assay filed under Homo sapiens, 6.84% in assay [6], 2.56% in assay [7] and -2.71% in [8].
Turning to `OC(COCc1ccccc1F)CN1CCc2c(ncn2C2CC2)C1` (stereo not given), the Percent Effect in [1] was -3.46%; in assay [2], -5.33%; in assay [3], 7.5%; in the assay on Trypanosoma cruzi it was -4.02%; in assay [4], 2.66%; in assay [5], 8.06%. The Percent Effect in the assay listed under Homo sapiens is 10.4%; in [6], 2.63%; in assay [7] it was 0%; in [8], -6.26%.
On to `CCc1sc(-c2nnc(CNCCn3cc(C)cn3)o2)cc1C`, for which the Percent Effect was -2.72% in assay [1]; 5.2% in assay [2]; 8.91% in assay [3]; -6.34% with Trypanosoma cruzi; 4.71% in assay [4]; 1.93% in [5]. For the same molecule, the Percent Effect in the assay filed under Homo sapiens was 10.2%; in [6], 4.9%; in [7] it was 7.06%; in [8], -8.57%.
In the case of `COc1ccc(C(=O)NCCCn2ccnc2)c(OC)n1`, the Percent Effect was -2.17% in [1]; 24.7% in [2]; 1.39% in [3]; 3.75% in the assay on Trypanosoma cruzi; 0% in assay [4]; 10.6% in assay [5]. Moreover, the Percent Effect was 11.6% in the assay listed under Homo sapiens, 6.76% in assay [6], 22.5% in [7] and -12.8% in assay [8].
Regarding `CN(CC(=O)Nc1ccc(Br)cn1)C(=O)Cc1ccc(O)cc1`, the Percent Effect in assay [1] was -6.43%; in assay [2], -18.7%; in [3], 0.45%; with Trypanosoma cruzi, 2.61%; in [4], -0.887%; in assay [5], 8.4%. Moreover, the Percent Effect was 0.283% in the assay filed under Homo sapiens, 3.68% in assay [6], -82% in assay [7] and -5.7% in [8].
For `Cc1cc(OCC(=O)N2CCCC(c3ccn[nH]3)C2)no1` (stereo not given), the Percent Effect in [1] is -3.04%; in assay [2] it was 5.33%; in [3], 5.5%; with Trypanosoma cruzi it was -5.62%; in assay [4], 3.55%; in assay [5], 6.36%. The Percent Effect in the assay filed under Homo sapiens is 3.56%; in [6], 3.68%; in assay [7], 7.69%; in [8], -8.42%.

(Values after ChEMBL document CHEMBL3988442, “University of Dundee, Small-Polar-MMV Screening Library” (2021).)
